{"source": "the supplement of paper PMC10338343", "note": "± gives the standard deviation.", "data": [{"tested_on": "MILI (PIWIL2) piRISC loaded with piRNA #1 (26 nt)", "assay": "pre-steady-state target cleavage rate (min^-1); guide: piRNA #1 5'p-UGAGGUAGUAGGUUGUAUAGUAUCCA; MIWI and MILI are mouse PIWI proteins and EfPiwi is from a freshwater sponge; tags in brackets are library labels; higher = faster piRNA-guided slicing of the target", "conditions": "auxiliary factor: 500 nM mouse GTSF1", "method_in_brief": "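Active affinity-purified piRISC (1 nM) loaded with one synthetic guide was mixed with a transcribed, DNA-blocked target RNA library (0.1 nM), with or without 500 nM GTSF1 partner protein, in HEPES–potassium acetate buffer at 33 °C for 0–8 or 0–960 min. Uncleaved targets were sequenced, normalised to depth and to weakly complementary targets, and pooled across three trials, with k3 capped at 0.0001 min^-1. The pre-steady-state cleavage rate was determined with a burst-and-steady-state fit.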", "values": [{"sequence": "GGAGACCUAUCUUUACAACGUACUACCUCA", "pre-steady-state target cleavage rate": "0.00834 ± 0.002"}, {"sequence": "GGAGACCUUACAAUACAACCUACUACCUGA", "pre-steady-state target cleavage rate": "0.0872 ± 0.013"}, {"sequence": "GGAGACCUAUGAUAUGUACCUAGUUCCUCA", "pre-steady-state target cleavage rate": "< 0.0001"}, {"sequence": "GGAGACCAUACUAUACUAGCUACUACCUCA", "pre-steady-state target cleavage rate": "0.182 ± 0.018"}, {"sequence": "GGAGACCUUACUAUACAUCCUACUACGUCA", "pre-steady-state target cleavage rate": "0.141 ± 0.022"}, {"sequence": "GGAGACCUAUGUAAACAACCUACUACGUCA", "pre-steady-state target cleavage rate": "0.00279 ± 0.0027"}, {"sequence": "GGAGACCUAACUAUACAUCCUACUUCCUCA", "pre-steady-state target cleavage rate": "0.14 ± 0.044"}, {"sequence": "GGAGACCUAUCAAUACAACCUACUACCACA", "pre-steady-state target cleavage rate": "0.0775 ± 0.019"}, {"sequence": "GGAGACCUAUGUAUACAACCUACUUCCUCA", "pre-steady-state target cleavage rate": "0.0381 ± 0.0071"}, {"sequence": "GGAGACCUAACAAUACAACGUACUACCUCA", "pre-steady-state target cleavage rate": "0.00908 ± 0.0045"}, {"sequence": "GGAGACCUAUGUAUCAACCUACUACCUCA", "pre-steady-state target cleavage rate": "0.00951 ± 0.0023"}, {"sequence": "GGAGACCUUACUAUACAACGUACUACCACA", "pre-steady-state target cleavage rate": "0.0216 ± 0.0046"}, {"sequence": "GGAGACGAUAGUAUACAACCUACUUCCUCA", "pre-steady-state target cleavage rate": "0.0731 ± 0.015"}, {"sequence": "GGAGACCUUACUAUACAUGCUACUACCUCA", "pre-steady-state target cleavage rate": "0.111 ± 0.0086"}, {"sequence": "GGAGACCUAUGAUAAGAACCUACUUCCUCA", "pre-steady-state target cleavage rate": "< 0.0001"}, {"sequence": "GGAGACCUAUCUAUACAACCGUACUACCUCA", "pre-steady-state target cleavage rate": "0.00775 ± 0.0032"}]}]}
